Most compounds without a hit are left out; they make up all but 2.4% or so of the library.
WRN helicase inh: inhibitors of human WRN helicase | Q14191 | WRN helicase unwinding, fluorescent forked duplex, kinetic | Potency, µM (highest dose often 114 µM), for inactives: top-dose activity change, negative = inhibition, usual class: inhibitors | 360,000 compounds, 0.46% hits; further: on the % scale 0 is the no-effect control and ±100 the full control effect; nearly all actives have a fitted effect of over 55% in size
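Primary qHTS, 1536-well format. 20 nM WRN + compound, 15 min RT; start with 100 nM forked fluorophore/quencher duplex, 2 mM ATP (final); kinetic read ex 525/em 598 nm.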
POLK inh: blocks human DNA polymerase kappa activity; Q9UBT6; purified Pol kappa, fluorescent DNA synthesis assay, 10 min; Potency, µM (series often up to 107 µM), without a hit: at the highest dose activity, negative = inhibition, most hits filed as inhibitors; 400,000 compounds, 0.53% hits; AID 588579; further: on the % scale 0 is the no-effect control and ±100 the full control effect
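Inhibition of 10 nM Pol kappa is measured by a fluorescent read-out at 0 and 10 min following addition of 50 nM substrate (final), with a 15-min room-temperature compound preincubation.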
FEN1 inh: human FEN1 inhibition; Recombinant FEN1 flap cleavage, fluorescence, 15 min; Potency, µM (titrated, usually from 114 µM), for inactives: top-dose activity change, negative = inhibition, most hits filed as inhibitors; 390,000 compounds, 0.35% hits; AID 588795; further: on the % scale 0 is the no-effect control and ±100 the full control effect; nearly all actives have a fitted effect of over 65% in size
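Compounds are tested as a concentration series against 10 nM FEN1; after a 15 min room-temperature preincubation, 50 nM substrate starts cleavage, with plate reads at 0 and 15 min. Normalized responses are fitted by a Hill equation.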
POLH inh: DNA polymerase eta (human) inhibition. Q9Y253. recombinant Pol eta, fluorescent DNA replication assay. Potency, µM (titrated, usually from 114 µM), without a hit: at the highest dose activity change, negative = inhibition, actives largely listed as inhibitors. 390,000 compounds, 1.2% hits; further: on the % scale 0 is the no-effect control and ±100 the full control effect
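Fluorescent replication assay: 50 nM final substrate added after a 15 min room-temperature compound preincubation with 10 nM enzyme. Signal taken at 0 min and again at 10 min.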
POLI inh: blocks human DNA polymerase iota activity | Pol iota fluorescent replication assay, 10 min | AID 588590 | 390,000 compounds, 1% hits | Potency, µM (doses to about 115 µM), for inactives: at the top dose activity, negative = inhibition, hits mostly inhibitors | Q9UNA4
Target sequence (Q9UNA4 whole entry, looked up): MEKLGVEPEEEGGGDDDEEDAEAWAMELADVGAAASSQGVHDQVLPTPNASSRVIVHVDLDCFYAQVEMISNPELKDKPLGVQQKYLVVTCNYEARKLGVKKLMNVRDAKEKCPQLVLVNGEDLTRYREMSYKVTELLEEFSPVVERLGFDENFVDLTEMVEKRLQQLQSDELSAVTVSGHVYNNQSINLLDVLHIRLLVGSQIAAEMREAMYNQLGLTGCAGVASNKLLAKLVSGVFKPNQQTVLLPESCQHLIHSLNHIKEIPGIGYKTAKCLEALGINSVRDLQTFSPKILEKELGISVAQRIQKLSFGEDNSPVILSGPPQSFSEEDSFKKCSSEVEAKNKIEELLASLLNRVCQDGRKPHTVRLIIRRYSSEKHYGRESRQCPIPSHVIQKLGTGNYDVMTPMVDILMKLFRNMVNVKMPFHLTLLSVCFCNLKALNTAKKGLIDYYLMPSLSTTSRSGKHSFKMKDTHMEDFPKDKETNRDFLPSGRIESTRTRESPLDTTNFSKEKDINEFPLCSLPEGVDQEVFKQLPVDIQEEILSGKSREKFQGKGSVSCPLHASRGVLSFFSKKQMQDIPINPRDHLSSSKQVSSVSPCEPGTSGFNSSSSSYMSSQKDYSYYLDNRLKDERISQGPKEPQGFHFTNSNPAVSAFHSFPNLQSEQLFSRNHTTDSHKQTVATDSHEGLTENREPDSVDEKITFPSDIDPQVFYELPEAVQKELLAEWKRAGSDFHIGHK
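Fluorescent replication assay read twice, at 0 min and 10 min after adding 50 nM (final) substrate. Enzyme (10 nM) and compounds were first incubated 15 min at room temperature; enzyme-free buffer wells were negative controls.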
Pol beta inh: blocks human DNA polymerase beta activity; P06746; Pol beta primer extension/strand displacement, fluorescence kinetic; Potency, µM (series often up to 114 µM), for the others: top-dose activity change, negative = inhibition, actives largely listed as inhibitors; 340,000 compounds, 1.3% hits; AID 485314; further: on the % scale 0 is the no-effect control and ±100 the full control effect
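Curves were derived by four-parameter Hill fits of normalized qHTS data. The kinetic fluorescent primer-extension read was taken at 0 and 10 min after 50 nM substrate, following a 15 min room-temperature preincubation of 10 nM enzyme with compounds.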
Numbers without * were called inactive; ! = a repeat was not active; [ ] = remark or other dose. The call rests on the fitted dose curve; in most records, active means well fitted curve in the direction sought with a large enough effect; inconclusive means small, poorly fitted or top-dose-only effect, or another doubt; inactive means no such curve, though single readings can be large; an effect the other way counts as inactive or inconclusive. Potency means the concentration at half of the fitted maximal effect.

Results for Cc1ccc(/C=c2\sc3nc(-c4ccco4)nn3c2=O)o1 ?
WRN helicase inh: 56.2µM*; POLK inh: 28.2µM*; FEN1 inh: inconclusive; POLH inh: 3.55µM*; POLI inh: inconclusive; Pol beta inh: 28.2µM*

Results for CCOC(=O)C1=CCN(S(=O)(=O)c2ccccc2F)C1c1cccc(C)c1 (configuration not stated) ?
WRN helicase inh: 0.6%

What do the screens show for `COc1ccc(-c2csc3nc(C(C)(C)C)oc(=O)c23)cc1OC`?
WRN helicase inh: 7.4%; POLK inh: -8.9%; FEN1 inh: 1.2%; POLH inh: -27.9%; POLI inh: 9.3%; Pol beta inh: -26.7%

Results for COc1ccc2c(c1)c(=O)oc1cc(OCC(=O)N3CCCC(C)C3)ccc12 (configuration not stated) ?
WRN helicase inh: -20.7%; POLK inh: -22.0%; FEN1 inh: 1.5%; POLH inh: inconclusive; POLI inh: inconclusive; Pol beta inh: 3.98µM*

Results for Cc1ccc(C(C)C)c(OCCSc2nc(-c3cccs3)nc3cc(=O)[nH]n23)c1 ?
POLK inh: -20.0%; FEN1 inh: -35.0%; POLH inh: inconclusive; POLI inh: -25.8%; Pol beta inh: inconclusive

How did CCn1c(C)cc(/C=C2\SC(=O)N(CC(=O)Nc3ccc(C)c(C)c3)C2=O)c1C do in these assays?
WRN helicase inh: 5.0%; POLK inh: -0.6%; FEN1 inh: -2.1%; POLH inh: -16.9%; POLI inh: 1.8%; Pol beta inh: 1.0%

How did C=C/C(C)=C/CC1C(=C)CCC2C(C)(C(=O)O)CCCC12C (configuration not stated) do in these assays?
WRN helicase inh: inconclusive; POLK inh: 15.8µM*; FEN1 inh: inconclusive; POLH inh: 7.08µM*; POLI inh: inconclusive; Pol beta inh: inconclusive

What do the screens show for `O=c1cc(/C=C/c2c(F)cccc2Cl)[nH]c2ccccc12`?
WRN helicase inh: -26.7%[57.1 µM]; POLK inh: -10.2%; FEN1 inh: -8.6%; POLH inh: 11.2µM*; POLI inh: 12.7%; Pol beta inh: 26.6%

Results for Cc1cc(C(=O)COC(=O)c2cc(O)c3ccccc3c2O)c(C)n1CC1CCCO1 (configuration not stated) ?
WRN helicase inh: inconclusive; POLK inh: -17.0%; FEN1 inh: inconclusive; POLH inh: -26.3%; POLI inh: 53.3%; Pol beta inh: 44.7µM*

Results for COc1ccc([C@H]2C[C@H](O)[C@@H](n3cc(C4CC4)nn3)CN2C(=O)c2cccs2)cc1 ?
WRN helicase inh: 5.3%; POLH inh: -17.6%

Results for N[C@@H](Cc1cc(-c2ccc(Cl)cc2Cl)cc(CP(=O)(O)O)c1O)C(=O)O ?
POLK inh: 1.78µM*

How did O=C(NCCSc1ccc(Br)cc1)c1ccc2nc[nH]c2c1 do in these assays?
WRN helicase inh: -32.0%; POLK inh: -36.8%; FEN1 inh: 9.6%; POLH inh: 22.4µM*; POLI inh: 20µM*; Pol beta inh: 39.8µM*

Results for Cn1ncc(N=Cc2ccccc2)c1C(N)=O ?
WRN helicase inh: -12.7%; POLK inh: -10.0%; FEN1 inh: -0.4%; POLH inh: inconclusive; POLI inh: 9.0%; Pol beta inh: 0.9%

How did O=C(CSc1nnc2c3ccccc3c3ccccc3c2n1)Nc1ccccc1F do in these assays?
WRN helicase inh: inconclusive; POLK inh: -25.2%; FEN1 inh: -5.1%; POLH inh: 31.6µM*; POLI inh: -15.9%; Pol beta inh: 11.2µM*

What do the screens show for `COc1cc(CCc2ccccc2)c(C(=O)O)c(O)c1CC=C(C)C`?
WRN helicase inh: -16.0%; POLK inh: -20.9%; FEN1 inh: inconclusive; POLH inh: -0.4%; POLI inh: -2.0%

Results for CCc1cc2cc(C(=O)Nc3ccc(F)cc3)sc2s1 ?
WRN helicase inh: -8.2%; POLK inh: -5.0%; FEN1 inh: -8.1%; POLH inh: inconclusive; POLI inh: inconclusive; Pol beta inh: 56.2µM*

How did CCOc1ccc(C(=O)c2ccc(OC)c(O)c2O)cc1 do in these assays?
POLK inh: 12.6µM*

How did CC(C)C(NC(=O)OCc1ccccc1)C(=O)OCC(=O)NC1CC1 (configuration not stated) do in these assays?
WRN helicase inh: 4.0%; POLK inh: 1.2%; FEN1 inh: 0.0%; POLH inh: -20.2%; POLI inh: 25.1%; Pol beta inh: -9.2%

What do the screens show for `COC(=O)[C@]12CCCCC=C1N(Cc1ccccc1)C(=O)[C@H](CC(=O)NCCCCc1ccccc1)C2`?
WRN helicase inh: -5.7%

Results for CN1OC[C@@H]2CN(S(=O)(=O)c3cccc(C(F)(F)F)c3)[C@H](c3ccc(N4CCCCC4)cc3)C[C@@H]21 ?
WRN helicase inh: 7.9%

What do the screens show for `Nc1cc(-c2ccncc2)c[nH]c1=O`?
WRN helicase inh: 14.4%; POLK inh: 0.3%; FEN1 inh: 1.1%; POLH inh: inconclusive; POLI inh: 10µM*; Pol beta inh: -6.5%

What do the screens show for `CCCN1CCN(CCCNC(=O)c2ccc3c(c2)sc2nc(-c4ccc(OCC)cc4)cn23)CC1`?
POLK inh: -11.7%; FEN1 inh: -15.9%; POLH inh: -24.4%; POLI inh: 79.4µM*; Pol beta inh: inconclusive

How did CN(C)c1ccc(/C=C2/SC(=O)N(CCN=C3NS(=O)(=O)c4ccccc43)C2=O)cc1 do in these assays?
WRN helicase inh: -27.9%[57.1 µM]; POLK inh: -13.0%; FEN1 inh: 0.8%; POLH inh: inconclusive; POLI inh: 1.7%; Pol beta inh: -0.8%[57.1 µM]

Screening data: PubChem BioAssay, National Center for Advancing Translational Sciences (NCATS)
